# Assay outcomes as filed in PubChem.
# FMDV antiviral: blocks foot and mouth disease virus | FMDV antiviral cell-based qHTS | hit rate 1.2% among 410,000 | Potency, µM (highest dose often 57.9 µM), for inactives: top-dose activity change, negative = inhibition, actives largely listed as inhibitors; calls by dose curve; tested in HEK293T cells; further: read-out not given here; potency means the concentration at half of the fitted maximal effect; nearly all actives have a fitted effect of over 45% in size
# VACV Venus inh: inhibitors of vaccinia virus (Venus reporter); Vaccinia virus Venus reporter expression, fluorescence; Potency, µM (doses to about 36.5 µM), without a hit: at the top dose activity change, negative = inhibition, usual class: inhibitors; hit rate 0.46% among 330,000; calls by dose curve; tested in A549 cells; further: potency means the concentration at half of the fitted maximal effect; nearly all actives have a fitted effect of over 30% in size
# Lassa entry inh: inhibitors of Lassa virus binding or cell entry | Lassa virus pseudotype entry inhibition, cell reporter | Potency, µM (highest dose often 37.9 µM), for the others: top-dose activity change, negative = inhibition, usual class: inhibitors | hit rate 1.2% among 300,000 | AID 540256; calls by dose curve; tested in HEK293 cells; further: potency means the concentration at half of the fitted maximal effect; nearly all actives have a fitted effect of over 50% in size
# MARV entry inh: inhibitors of Marburg virus binding or cell entry | hit rate 1.8% among 300,000 | Potency, µM (top dose mostly 37.8 µM), inactives show at the top dose activity change, negative = inhibition, hits mostly inhibitors | Marburg virus pseudotyped entry inhibition, cell reporter; calls by dose curve; tested in HEK293 cells; further: potency means the concentration at half of the fitted maximal effect
# Vaccinia mCherry: vaccinia inhibition (mCherry reporter); Potency, µM (highest dose often 36.5 µM), without a hit: at the highest dose activity change, negative = inhibition, most hits filed as inhibitors; Vaccinia virus mCherry reporter infection, fluorescence; hit rate 0.63% among 310,000; calls by dose curve; tested in A549 cells; further: potency means the concentration at half of the fitted maximal effect; nearly all actives have a fitted effect of over 35% in size
# HCMV antiviral: blocks human cytomegalovirus replication; HFF cells, HCMV-luciferase reporter, 72 h; active compounds read low; activity change, negative = inhibition, % at 57.5 µM; hit rate 4.5% among 410,000; AID 1259415; in the data active means activity change below about -60%; inconclusive means no clear call, values can overlap the other calls; inactive means above about -39%
#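 Luciferase read-out from HCMV-luciferase-infected HFFs (MOI 1 PFU/cell) 72 h post infection at 37C; compounds added after 16 h cell attachment; activity normalized between buffer-only basal and Salinomycin (10uM) inhibitor controls.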
# * = called active by the depositor; i = inactive; u = inconclusive; x = not tested or not shown; [ ] = remark or other dose. Compounds with a hit are over-represented: about 6.5% of the library has one in this group of screens. On the % scale 0 is the no-effect control and ±100 the full control effect.
SMILES,FMDV antiviral,VACV Venus inh,Lassa entry inh,MARV entry inh,Vaccinia mCherry,HCMV antiviral
NC(=O)c1ccsc1NC(=O)CCc1ccccc1,42%,x,x,x,x,5
CCOC(=O)C1(Cc2cccc(OC)c2)CCN(Cc2cccc(OCC)c2O)CC1,u,-12%,-24%[46.1 µM],7.1µM*,-26%,u
Cc1ccc(-n2c(-c3ccccc3)c[n+]3c2CCc2ccccc2-3)c(C)c1,2.8µM*,u,1µM*,u,u,-97*
COc1ccc(-c2nc3ccccc3o2)cc1NC(=O)c1ccc(N2CCC(C)CC2)c([N+](=O)[O-])c1,44%,-11%,25%[46.1 µM],u,-12%,0
C=CC1=C2C=C(C3CC3)N(Cc3ccc4c(c3)OCO4)C=C2C(=O)C(C)(OC(=O)c2ccco2)C1=O (stereo not drawn),x,x,x,-5%[14.2 µM],x,x
Cc1c(C(=O)N(C)Cc2cccc3ncccc23)cnn1-c1nccc(-c2ccccc2F)n1,-10%,-14%,x,x,i,x
COc1ccc(-c2cn[nH]c2-c2ccc(OCc3ccccc3)cc2O)cc1OC,u,u,u,u,11µM*,-37
COc1cc(/C=C2\C[C@H]3[C@@H]4CC=C5C[C@@H](N6CCCC6)CC[C@]5(C)[C@H]4CC[C@]3(C)[C@H]2O)cc(OC)c1OC,-2%,-9%,-28%,10µM*,-10%,8
Cc1cc(=O)n(CC(=O)NC(C)c2ccccc2)c2c1c(C)nn2C (stereo not drawn),0%,-14%,-9%[46.1 µM],x,-17%,-23
O=C(Nc1ccccc1)c1ccc(Br)o1,63%,-3%,u,u,i,-62*
O=C(C1CCC1)N1CCCc2cc(S(=O)(=O)N3CCN(c4ccccc4)CC3)ccc21,u,-18%,11µM*,x,-5%,0
COc1ccc(Nc2nc(NC(C)(C)C)nc(N3CCOCC3)n2)c(OC)c1,0%,x,-7%,13µM*,x,-61*
COc1ccc(/C=N/NC(=O)c2[nH]c3ccc(Cl)cc3c2-c2ccccc2)c(C(=O)O)c1OC,3%,-27%,2%,-29%,-9%,-99*
COc1ccc(NC(=O)Cn2c(=O)n(-c3ccccc3)c(=O)c3c4c(sc32)CCCC4)cc1,-21%,2%,19%[46.1 µM],-2%[46.1 µM],-4%,-9
Cc1ccc(NC(=O)CSc2nc(-c3ccco3)nc3cc(=O)[nH]n23)cc1C,-27%,-11%,0%[46.1 µM],x,-4%,-8
COc1ccc(N2CC(C)(C)C[C@@H]2/C=C/C(=O)OC(C)(C)C)cc1,x,x,x,x,x,-13
Cc1cccc(C)c1NC(=O)c1nc2ccc([N+](=O)[O-])cc2nc1-c1ccccc1,x,x,x,x,x,42
Cc1nnc(N2CCC(C(=O)NCc3cccc(Cl)c3)CC2)c2nn(-c3ccccc3)c(C)c12,-23%,-11%,u,x,-17%,-103*
CCc1ccc(-n2c(C)cc(/C=N/NC(=O)OC)c2C)cc1,9%,x,-4%,-29%,x,-84*
Cc1cccc(C)c1OC(=O)Cc1ccccc1[N+](=O)[O-],-18%,-6%,-3%[46.1 µM],-1%[46.1 µM],i,-64*
Cc1ccccc1-c1nc(-c2ccccn2)no1,6.3µM*,9%,1.3µM*,u,0%,-8
CNC(=O)/C(=C\c1ccc2c(c1)OCO2)NC(=O)c1ccc(Br)cc1,-6%,-6%,9%,-18%,i,-60*
Cc1cc(C)c(NS(=O)(=O)c2ccc3c(c2)oc(=O)n3C)c(C)c1,-9%,-12%,x,x,-5%,u
O=S(=O)(Nc1cccc2cccnc12)c1ccccc1,u,13µM*,u,u,10µM*,-101*
CCOc1ccc(NC(=O)C2CCN(c3nnc(C)c4c(C)n(-c5ccccc5)nc34)CC2)cc1,0%,-1%,-5%[46.1 µM],x,-10%,0
SMILES,FMDV antiviral,VACV Venus inh,Lassa entry inh,MARV entry inh,Vaccinia mCherry,HCMV antiviral
CCN(CC)c1ccc(SS(=O)(=O)O)cc1,-15%,15%,u,3%,x,-37
CCOc1ccc(C(=O)Nc2cc(-c3ccccc3)no2)cc1,3%,-12%,27%[46.1 µM],u,-5%,61
COc1cccc(NC(=O)C2CCC(CNS(=O)(=O)c3ccc4c(c3)CCCC(=O)N4)CC2)c1 (stereo not drawn),u,-4%,-3%[46.1 µM],x,-18%,-26
Cc1ccc(S(=O)(=O)Nc2ccc3nc(C)sc3c2)cc1,-16%,u,u,u,x,x
O=C(Nc1nc2cc3c(cc2s1)OCCO3)c1ccco1,u,u,0.79µM*,0.79µM*,u,-92*
O=C(Nc1cc(Cl)cc(Cl)c1)c1ccc(F)c(S(=O)(=O)N2CCN(c3ccccc3F)CC2)c1,-20%,-17%,-14%[46.1 µM],x,-16%,-20
CCCCNC(=O)O[C@H]1CC[C@@]23CCCN2C(=O)CCC[C@H]3[C@H]1Cc1ccccc1,x,x,x,x,x,-17
CCOCc1cc(CN2CCN(c3ccccc3OC)CC2)c(O)c2ncccc12,0%,-28%,u,u,13µM*,-98*
CCc1ccc(S(=O)(=O)Nc2ccc3[nH]c(=O)sc3c2)cc1,26%,-14%[7.34 µM],u,x,-8%[7.34 µM],40
NC(=O)c1csc(C2OC(CO)C(O)C2O)n1 (stereo not drawn),-23%,-6%,x,x,-5%,-21
CC(=O)N1c2ccc(S(=O)(=O)N3CCC(C(=O)N4CCN(c5ccc(Cl)cc5)CC4)CC3)cc2CC1C (stereo not drawn),u,x,x,x,x,-74*
Cc1ccc(C(=O)Sc2cccccc2=O)cc1,0%,1.8µM*,u,u,1µM*,-99*
O=C(NCCc1ccccc1)c1ccc2c(c1)CCN2S(=O)(=O)c1ccccc1,12%,-22%,u,-7%[46.1 µM],-6%,u
CCCCNC(=O)[C@@H]1CC=C[C@@H]2CCN(Cc3ccccc3)C(=O)[C@@H]21,x,-9%,x,x,-18%,x
COc1ccc(Nc2nc(NCc3ccco3)nc(N3CCOCC3)n2)cc1,-20%,-23%,-1%,2.8µM*,i,u
COC(=O)c1cc(Cl)ccc1NC(=O)Cn1c(C)cc(C)c(C#N)c1=O,-4%,-7%,24%[46.1 µM],u,-4%,-8
CC(C)=NNc1nc(-c2ccc([N+](=O)[O-])cc2)cs1,17%,-22%,-16%,17%,-14%,u
CN(C)c1ccc(/C=C\C=C/c2ccnc3ccccc23)cc1,x,18%,x,x,51%,x
Cc1ccc2c(c1)Cc1nc3ccccc3nc1-2,-72%,-6%,u,6.3µM*,i,67
CC(=O)NC1=NN(C(C)=O)C(C)(c2ccco2)S1 (stereo not drawn),-4%,-14%,-26%[46.1 µM],3.2µM*,u,-29
COc1ccccc1N1CCN(c2nc(CNC(=O)c3cc(C)oc3C)nc3ccccc23)CC1,-23%,-5%,x,x,-13%,x
O=C(Nc1ccc(Br)cn1)c1ccc(Br)s1,1%,-23%,u,u,-23%,-99*
COc1ccc(NC(=O)CCCS(=O)(=O)c2nc(-c3ccccc3OC)cc(C(F)(F)F)n2)c(OC)c1,7%,5%,u,u,-6%,14
O=C(CCCCn1c(=O)[nH]c2ccsc2c1=O)N1CCN(c2cccc(Cl)c2)CC1,u,-19%,u,-20%[46.1 µM],u,-69*
